# Test results reported in PubChem BioAssay.
# Active and inactive are the calls of the source.
# Assays:
# Albumin (Bos taurus) = Albumin (Bos taurus) (UniProt P02769); assay: compounds binding labelled BSA control protein – biochemical, small-molecule microarray, Alexa647 label, 635/667 nm fluorescence, artefact control for SMM control protein annotation, profiling panel (AID 1118); conditions: BSA-A647 binding, fluorescence 635 nm, higher = more signal;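 also: score merges 667 nm emission intensity and signal-to-noise per printed compound spot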
# Albumin (Bos taurus), sequence (P02769 whole entry, looked up): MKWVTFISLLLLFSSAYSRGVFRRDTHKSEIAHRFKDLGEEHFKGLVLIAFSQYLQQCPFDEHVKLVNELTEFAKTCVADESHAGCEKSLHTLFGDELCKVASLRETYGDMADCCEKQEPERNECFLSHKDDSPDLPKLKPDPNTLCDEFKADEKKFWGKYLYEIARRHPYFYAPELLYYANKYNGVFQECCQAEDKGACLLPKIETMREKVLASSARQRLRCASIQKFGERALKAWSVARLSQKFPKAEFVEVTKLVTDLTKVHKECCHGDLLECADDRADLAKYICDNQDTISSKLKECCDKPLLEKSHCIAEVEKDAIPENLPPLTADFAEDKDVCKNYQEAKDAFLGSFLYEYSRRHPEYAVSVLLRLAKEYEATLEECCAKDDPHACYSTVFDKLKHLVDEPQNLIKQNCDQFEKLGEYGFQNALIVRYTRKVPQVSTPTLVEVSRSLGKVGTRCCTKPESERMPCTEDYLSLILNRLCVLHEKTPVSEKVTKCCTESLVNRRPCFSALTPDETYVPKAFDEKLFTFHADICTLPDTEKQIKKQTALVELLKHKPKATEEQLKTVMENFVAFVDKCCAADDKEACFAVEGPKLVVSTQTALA
# [1] = probe aXIP binding to arrayed compounds – biochemical, NeuroSMM set, 635/667 nm fluorescence, primary screen (AID 1119); conditions: small-molecule microarray, higher = more signal, called active from +8 up or from −8 down;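 also: probe is the protein aXip251-270 applied at 1 µg/mL to compound-printed slides; binding of probe to printed compounds measured as 667 nm fluorescence plus signal to noise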
# [2] = probe aNOTCH3 binding on compound microarray – biochemical, small-molecule microarray, 635/667 nm fluorescence, primary screen (AID 1120); conditions: higher = more signal;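 also: probe is a biotin-tagged antibody raised against NOTCH3 rather than NOTCH3 protein; score merges spot fluorescence near 667 nm with spot signal to noise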
# [3] = probe aNOTCH2 binding on compound microarray – biochemical, small-molecule microarray, 635/667 nm fluorescence, primary screen (AID 1121); conditions: higher = more signal;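 also: score merges feature fluorescence read at 667 nm with its signal to noise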
# [4] = molecular target: Carbonic anhydrase 2 (Homo sapiens) (UniProt P00918); assay: compounds binding carbonic anhydrase 2 – biochemical, small-molecule microarray, Alexa647-labelled CAII, profiling panel (AID 1122); conditions: CAII-A647 binding fluorescence, higher = more signal
# [5] = COS7 lysate on small-molecule microarray, probe aHis, 635 nm (AID 1123); conditions: COS7 cell lysate, fluorescence, higher = more signal;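 also: z-score combines 667nm fluorescence intensity with signal-to-noise per printed compound spot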
# [6] = probe aLAP1 signal on lysate-treated microarray – cell lysate, small-molecule microarray, COS7 lysate, primary screen (AID 1124); conditions: probe aLAP1, fluorescence, higher = more signal;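 also: lysate comes from COS7 cells expressing LAP1 and is applied at 0.3 µg/mL; score merges spot fluorescence near 667 nm with signal-to-noise over triplicate slides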
# Sam68 (KHDRBS1) = assay: compounds binding KHDRBS1 protein – biochemical, small-molecule microarray, 635 nm fluorescence, primary screen (AID 1125); conditions: higher = more signal;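 also: score merges 667 nm channel intensity with signal to noise over triplicate slides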
# [7] = tested on: Chordin-like protein 2 (CHRDL2); assay: compounds binding chordin-like 2 – biochemical, small-molecule microarray, 635 nm fluorescence, primary screen (AID 1126); conditions: fluorescence 635 nm, higher = more signal;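 also: printed compound slides probed with Chrdl2 protein at 4 µg/mL for 1 h at 4 C; score merges 667 nm emission intensity with signal to noise over three replicate slides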
# [8] = molecular target: Concanavalin-A (Canavalia ensiformis) (UniProt P02866); assay: compounds binding concanavalin A lectin – biochemical, small-molecule microarray, Alexa647 label, 635 nm, artefact control for SMM control protein annotation, primary screen (AID 1127); conditions: ConA-A647 binding fluorescence, higher = more signal;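 also: z combines 667 nm emission intensity with signal-to-noise across three replicate slides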
# Concanavalin-A (Canavalia ensiformis), sequence (P02866 whole entry, looked up): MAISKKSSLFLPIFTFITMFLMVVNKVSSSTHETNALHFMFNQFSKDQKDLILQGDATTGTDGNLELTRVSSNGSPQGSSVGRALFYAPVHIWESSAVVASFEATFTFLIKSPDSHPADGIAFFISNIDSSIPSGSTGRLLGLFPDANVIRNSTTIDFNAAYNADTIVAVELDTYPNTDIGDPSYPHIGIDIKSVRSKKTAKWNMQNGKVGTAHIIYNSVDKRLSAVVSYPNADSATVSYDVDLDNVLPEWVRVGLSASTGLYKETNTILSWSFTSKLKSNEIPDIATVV
# [9] = compounds binding Alexa647 anti-His antibody – biochemical, small-molecule microarray, 635 nm fluorescence, artefact control for SMM control protein annotation, primary screen (AID 1128); conditions: higher = more signal;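 also: score merges feature fluorescence with signal-to-noise for each printed compound spot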
# [10] = tested on: Human papillomavirus type 1a E7 protein (residues 1-88); assay: HPV1a E7 small-molecule binders, primary screen, biochemical, small-molecule microarray, residues 1-88, 635 nm (AID 1129); conditions: small-molecule microarray binding, fluorescence 635 nm; higher = more signal
# [11] = molecular target: Focal adhesion kinase 1 (Homo sapiens) (UniProt Q05397); assay: PTK2 protein binding on printed compound slides – biochemical, small-molecule microarray, 635/667 nm fluorescence, BSA, DTT, primary screen (AID 1130); conditions: 635 nm fluorescence, higher = more signal;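 also: composite of spot emission at 667 nm and signal to noise over triplicate slides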
# Focal adhesion kinase 1 (Homo sapiens), sequence (Q05397 whole entry, looked up): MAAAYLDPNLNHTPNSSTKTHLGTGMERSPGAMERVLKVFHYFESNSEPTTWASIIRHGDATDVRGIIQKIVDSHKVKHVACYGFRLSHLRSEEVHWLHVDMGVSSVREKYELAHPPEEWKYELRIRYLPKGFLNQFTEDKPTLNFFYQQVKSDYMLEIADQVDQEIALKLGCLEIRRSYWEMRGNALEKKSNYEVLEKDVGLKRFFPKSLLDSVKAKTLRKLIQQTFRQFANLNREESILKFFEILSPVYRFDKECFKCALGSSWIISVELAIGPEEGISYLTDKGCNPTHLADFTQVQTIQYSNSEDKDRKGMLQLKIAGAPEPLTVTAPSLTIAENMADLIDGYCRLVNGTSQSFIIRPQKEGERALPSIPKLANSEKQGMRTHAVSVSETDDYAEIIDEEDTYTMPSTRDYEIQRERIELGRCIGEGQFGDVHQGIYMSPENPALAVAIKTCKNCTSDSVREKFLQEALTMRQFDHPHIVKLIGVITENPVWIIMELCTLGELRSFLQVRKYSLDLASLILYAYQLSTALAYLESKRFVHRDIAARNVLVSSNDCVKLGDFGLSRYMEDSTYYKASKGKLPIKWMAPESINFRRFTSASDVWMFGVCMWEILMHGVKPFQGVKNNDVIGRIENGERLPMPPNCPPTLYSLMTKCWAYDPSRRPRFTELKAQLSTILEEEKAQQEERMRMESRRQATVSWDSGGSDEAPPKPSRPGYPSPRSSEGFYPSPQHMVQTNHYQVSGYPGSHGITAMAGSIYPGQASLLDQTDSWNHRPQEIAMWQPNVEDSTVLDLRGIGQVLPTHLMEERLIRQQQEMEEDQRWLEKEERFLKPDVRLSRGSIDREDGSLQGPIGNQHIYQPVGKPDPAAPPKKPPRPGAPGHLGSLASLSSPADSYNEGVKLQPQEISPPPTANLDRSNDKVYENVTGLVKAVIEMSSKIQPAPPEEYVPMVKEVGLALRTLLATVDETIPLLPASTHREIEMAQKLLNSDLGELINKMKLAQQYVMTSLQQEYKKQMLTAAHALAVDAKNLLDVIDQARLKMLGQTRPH
# [12] = tested on: Fibrinogen (Alexa647-labelled); assay: Alexa647-fibrinogen binding to printed small molecules – biochemical, small-molecule microarray, 635/667 nm fluorescence, artefact control for SMM control-protein annotation, profiling panel (AID 1131); conditions: fibrinogen-A647 binding fluorescence, higher = more signal;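 also: z-score merges 667 nm fluorescence with per-spot signal-to-noise over triplicate slides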
# [13] = molecular target: Follistatin (Homo sapiens) (UniProt P19883); assay: FST protein binding to printed compounds – biochemical, small-molecule microarray, 635/667 nm fluorescence, primary screen (AID 1132); conditions: 635 nm fluorescence, higher = more signal
# Follistatin (Homo sapiens), sequence (P19883 whole entry, looked up): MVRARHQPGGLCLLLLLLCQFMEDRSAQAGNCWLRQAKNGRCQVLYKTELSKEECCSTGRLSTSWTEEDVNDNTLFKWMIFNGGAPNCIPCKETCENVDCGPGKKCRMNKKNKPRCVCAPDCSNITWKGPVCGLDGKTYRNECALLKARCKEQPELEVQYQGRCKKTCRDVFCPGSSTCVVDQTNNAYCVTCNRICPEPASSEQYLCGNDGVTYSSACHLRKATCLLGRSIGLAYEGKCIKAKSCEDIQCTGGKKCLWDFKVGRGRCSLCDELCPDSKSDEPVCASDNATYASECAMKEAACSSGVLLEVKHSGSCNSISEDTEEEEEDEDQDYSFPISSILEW
# [14] = molecular target: Fibroblast growth factor 2 (Homo sapiens) (UniProt P09038); assay: basic fibroblast growth factor binding to printed compounds – biochemical, small-molecule microarray, 635/667 nm fluorescence, primary screen (AID 1133); conditions: FGF2, fluorescence 635/667, higher = more signal
# Fibroblast growth factor 2 (Homo sapiens), sequence (P09038 whole entry, looked up): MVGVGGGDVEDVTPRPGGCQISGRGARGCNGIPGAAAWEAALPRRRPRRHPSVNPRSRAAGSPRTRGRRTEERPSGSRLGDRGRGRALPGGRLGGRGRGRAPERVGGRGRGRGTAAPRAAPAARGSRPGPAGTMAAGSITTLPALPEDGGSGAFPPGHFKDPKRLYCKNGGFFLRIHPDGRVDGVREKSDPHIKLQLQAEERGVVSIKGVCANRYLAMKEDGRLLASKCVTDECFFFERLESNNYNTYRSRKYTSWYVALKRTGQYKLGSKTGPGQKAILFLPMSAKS
# [15] = JC-1 mitochondrial potential readout, lung cancer cells – cell-based, A549, JC-1 fluorescence, basal, 24 h, 100 nL, profiling panel (AID 1138); conditions: higher = more signal;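 also: A549 lung adenocarcinoma cells under basal conditions with no added stimulus; test concentration not given here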
# Lefty1 = Lefty1 protein binding to printed compounds – biochemical, small-molecule microarray, 635/667 nm fluorescence, primary screen (AID 1139); conditions: fluorescence 635/667, higher = more signal
# [16] = tested on: wheat germ agglutinin (Triticum aestivum), Alexa647-labelled; assay: Alexa647-WGA lectin binding to printed small molecules – biochemical, small-molecule microarray, 635/667 nm fluorescence, artefact control for SMM control-protein annotation, profiling panel (AID 1140); conditions: WGA-A647 binding, 635 nm fluorescence, higher = more signal;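 also: score merges 667 nm feature emission with signal to noise over triplicate slides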
# [17] = molecular target: Luciferin 4-monooxygenase (Photinus pyralis) (UniProt P08659); assay: inhibition of purified Photinus pyralis luciferase – biochemical, luminescence, purified enzyme, 2006 set, primary screen (AID 1141); conditions: purified firefly luciferase, SteadyGlo luminescence, 30 min; higher = more signal, called active from +8 up or from −8 down;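 also: cell-free assay with purified firefly luciferase at 100 ng per well in PBS; test concentration not given here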
# Luciferin 4-monooxygenase (Photinus pyralis), sequence (P08659 whole entry, looked up): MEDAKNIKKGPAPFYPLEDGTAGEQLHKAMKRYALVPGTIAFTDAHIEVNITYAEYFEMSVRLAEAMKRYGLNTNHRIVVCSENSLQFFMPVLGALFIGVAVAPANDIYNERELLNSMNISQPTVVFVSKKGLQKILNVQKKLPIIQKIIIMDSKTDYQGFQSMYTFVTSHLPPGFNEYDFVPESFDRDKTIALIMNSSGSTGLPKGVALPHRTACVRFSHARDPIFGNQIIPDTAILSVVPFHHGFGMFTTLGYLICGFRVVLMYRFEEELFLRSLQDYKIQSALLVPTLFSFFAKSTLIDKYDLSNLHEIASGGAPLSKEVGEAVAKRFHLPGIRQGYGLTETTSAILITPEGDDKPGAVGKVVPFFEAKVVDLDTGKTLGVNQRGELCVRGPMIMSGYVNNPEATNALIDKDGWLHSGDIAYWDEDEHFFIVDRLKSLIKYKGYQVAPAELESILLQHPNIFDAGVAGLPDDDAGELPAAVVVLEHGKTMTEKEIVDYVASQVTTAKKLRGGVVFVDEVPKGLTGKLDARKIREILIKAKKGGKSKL
Structure (SMILES),composite z-score (Albumin (Bos taurus)),composite Z-score [1],composite z-score [2],composite z-score [3],composite z-score [4],composite z-score [5],composite z-score [6],composite z-score (Sam68 (KHDRBS1)),composite z-score [7],composite z-score [8],composite z-score [9],composite z-score [10],composite z-score [11],composite z-score [12],composite z-score [13],composite z-score [14],z-score [15],composite z-score (Lefty1),composite z-score [16],z-score [17]
Cn1cccc1C(O)C1C=CC2C(=O)NC(=O)C2N1Nc1ccc(Cl)cc1Cl (stereo not given),1.04,0.589 (inactive),0.569,0.403,0.731,2.79,1.26,1.29,-0.851,1.21,1.43,1.24,1.42,1.02,1.28,0.0937,-0.13,-0.207,1.15,-1.4 (inactive)
O=C(NCc1ccccc1)[C@@H]1c2ccccc2C(=O)N(Cc2ccccc2C(F)(F)F)[C@H]1c1ccc(CO)cc1,-0.0228,-0.683 (inactive),-0.232,-0.13,0.759,0.829,2.63,0.227,-1.2,0.612,-0.782,0.334,0.0179,-0.709,0.592,-0.133,1.86,-0.324,0.32,-0.745 (inactive)
COc1ccc([Si](C)(C)[C@@H]2[C@@H](CC(=O)N(CCO)Cc3ccccc3)O[C@]3(C(=O)N(Cc4cccc(N5CCOC5=O)c4)c4ccccc43)[C@H]2C)cc1,-0.256,1.28 (inactive),-0.269,-0.0993,0.596,1.22,0.766,1.3,0.647,1.08,1.78,1.13,0.139,0.732,0.583,0.393,-0.154,0.899,0.717,0.229 (inactive)
COCCOC(=O)N1C(=O)[C@@]2(c3cc(C#CC4=CCCCC4)ccc31)[C@H](C(=O)N1CCCCCCC1)[C@H]1C(=O)O[C@H](c3ccccc3)[C@H](c3ccccc3)N1[C@@H]2c1ccc(O)cc1,0.25,0.0769 (inactive),0.183,0.103,0.334,2.17,0.147,1.25,0.277,0.622,-0.014,1.13,0.701,-0.0414,1.12,0.446,0.5,0.486,0.436,-5.8 (inactive)
CC(=O)c1ccc(C(O)C2C=CC3C(=O)N(c4ccccc4)C(=O)C3N2Nc2ccc(C#N)cc2)cc1 (stereo not given),0.962,0.824 (inactive),0.119,-0.0023,0.759,2.46,-0.1,1.1,-0.624,1.13,0.631,1.01,1.27,0.72,-0.111,0.196,0.0866,-0.253,0.714,-0.0334 (inactive)
CCOC(=O)c1ccc(NC(=O)O[C@H]2[C@H](OC(=O)Nc3ccc4c(c3)OCO4)[C@H](OC(=O)Nc3ccc4c(c3)OCO4)[C@@H](OC)O[C@@H]2CO)cc1,0.0541,1.52 (inactive),0.411,0.077,0.49,1.52,0.551,1.3,0.393,1.18,1.73,1.26,0.812,1.01,1.38,1.42,-0.551,1.24,0.743,-9.03 (active)
COC(=O)[C@@]1(Cc2ccc(F)cc2)[C@H]2c3cc(C(=O)N4CCCC4)n(CCN4CNCC4=O)c3C[C@H]2CN1C(=O)c1ccccc1,0.975,-0.476 (inactive),0.323,-0.0345,0.766,3.18,0.197,0.592,-0.834,0.63,2.44,1.24,0.922,1,-0.0189,-0.841,-1.6,-0.0252,1.01,2.51 (inactive)
C=CCN1Cc2ccccc2[C@H]2OC(c3ccc(OCCCO)cc3)=N[C@@]2(CC=C)C1=O,-0.405,0.911 (inactive),0.133,0.007,0.418,2.78,0.373,1.31,1.39,0.85,2.47,1.23,1.12,0.59,1.54,1.87,1.33,0.834,0.619,-0.107 (inactive)
C=CCNC(=O)[C@H]1[C@@H]2C(=O)O[C@@H](c3ccccc3)[C@@H](c3ccccc3)N2[C@@H](c2ccc(O)cc2)[C@]12C(=O)Nc1ccc(C#CC3(O)CCCCCC3)cc12,0.201,-0.005 (inactive),0.0961,-0.0695,0.714,2.11,0.355,1.1,0.215,0.556,2.76,0.277,0.201,0.481,1.16,0.267,-1.22,-0.15,0.0932,0.452 (inactive)
Cc1ccc(S[C@]2(C(=O)NCC(F)(F)F)CC(=O)N(C3CCCCC3)[C@@H]2c2ccc(CO)cc2I)cc1,0.488,-0.132 (inactive),-0.046,-0.108,0.369,2.01,0.159,1.3,0.0471,0.955,0.21,1.21,0.543,0.774,0.969,0.621,2.17,0.465,0.395,-0.691 (inactive)
